Experimental data taken from PubChem BioAssay (NCI).
About 83,000 compounds went through this panel and 20% of them were active in at least one assay; those are over-represented in the sample as a whole.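 A percent growth of 40 corresponds to 60% growth inhibition; 0 means no net growth; -100 means all cells died. Active threshold: below 10.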 A number with no mark means an inactive call. The source made the active and inactive calls.

The molecules below were run on IGROV1 ovarian (assay: NCI-60 one-dose screen, 48 h (100 = growth as untreated, 0 = no growth, -100 = all killed)). Conditions: 10 µM.
Method: Growth inhibition of the IGROV1 human tumor cell line is measured as a screen for anti-cancer activity. Cells are grown in 96 well plates and exposed to the test compound for 48 hours. Compounds are tested at a single concentration, which is 10^-5 M for most compounds. The reported endpoint is percent growth (GI% or GIPRCNT), where numbers from 0 - 100% represent growth inhibition, and numbers from -100% - 0 represent cell death. For example, a value of 40 represents 60% growth inhibition. A value of 0 means no net growth occurred over the course of the experiment. A value of -40 indicates 40% of cells at the beginning of the experiment died by the end of the experiment. A value of -100 means all cells are dead at the end of the experiment.
NCI-60 Human Tumor Cell Lines Screen was performed using the standard one-dose NCI protocol, which is described in more detail at https://dtp.cancer.gov/discovery_development/nci-60/default.htm.
Compounds with GIPRCNT values below 10 were considered active. Activity score was based on GIPRCNT using the following formula: […]
Score is 0 for GIPRCNT values of 100 or above, 50 for GIPRCNT values of 0, and 100 for GIPRCNT values of -100.

| SMILES | growth |
| --- | --- |
| COc1ccc(-c2cc(-c3cc(-c4ccc(OC)cc4)nc(N)n3)nc(N)n2)cc1 | 109% |
| CCOC(=O)C(CCC(C)C)C(=O)OCC | 102% |
| O=C(OCC(O)C1OC(c2ccccc2)OC(COC(=O)c2ccccc2)C1O)c1ccccc1 (stereo not given) | 103% |
| CCn1c(=O)n(C)c2c(=O)n(C)c(=O)n(C)c21 | 122% |
| COC(=O)c1ccc(NC(=O)CCl)cc1 | 50.6% |
| CC(C(=O)O)(C1CCCCC1)C1(O)CCCCC1 (stereo not given) | 101% |
| c1ncc2[nH]cnc2n1 | 92% |
| CCN=c1cc2sc3cc(NCC)c(C)cc3nc-2cc1C | 15.2% |
| CC1CCC(C(=O)O)N1 (stereo not given) | 101% |
| O=C(CCl)Nc1ccc2c(c1)C(=O)c1ccc(NC(=O)CCl)cc1C2=O | -62.1% (active) |
| COCCCNC(=O)c1nnn2c1nc(N)c1cc(Cl)ccc12 | 78.6% |
| O=c1c2ccccc2c(Br)c(Br)c2ccccc12 | 91.4% |
| O=[N+]([O-])c1ccc(N=Nc2ccccc2)cc1 | 89.8% |
| COC(=O)/C=C/C(=O)NC(N)=O | 116% |
| COC(=O)Nc1cccc(Cl)c1OC | 110% |
| O=C(c1ccccc1)C1CCC1 | 114% |
| Cc1cc(C(C)(C)C)cc(C)c1Br | 112% |
| CCOC(=O)c1cc(/C=C/c2cccc(Cl)c2)on1 | 93.9% |
| CN(C)CCN(C)CC(C)(C)C(=O)/C=C/c1ccc(Cl)cc1 | 15.6% |
| NCCCN | 113% |

| SMILES | growth |
| --- | --- |
| Cc1cc(NC(=O)CSCC(=O)O)no1 | 114% |
| CN(C)c1ccc(C(c2ccc(O)cc2)c2ccc(N(C)C)cc2)cc1 | 106% |
| C=CC(O)CCC (stereo not given) | 121% |
| O=C1C=C(O)C(=O)C=C1O | 111% |
| CCCCCCCCOC(=O)c1ccccn1 | 103% |
| Oc1ccc(O)cc1 | 108% |
| c1ccc(/C(=N\N=C(/c2ccccc2)c2cccs2)c2cccs2)cc1 | 105% |
| NC(C(=O)O)C(O)c1ccco1 (stereo not given) | 124% |
| COC(=O)c1ccccc1N(C)C | 106% |
| N#C/C(=C\c1cc(O)c(O)c(O)c1)C(N)=O | 122% |
| C#C[C@H]1CCCCCC1O (stereo not given in full) | 107% |
| CC(=O)OCC1CCCO1 (stereo not given) | 113% |
| CCCOC(=O)C(O)c1ccccc1 (stereo not given) | 117% |
| O=c1[nH][nH]c(=O)c2cc([N+](=O)[O-])ccc12 | 103% |
| Cc1cc(C)cc(NCCC#N)c1 | 110% |
| COc1ccc(/C=C/c2cccc[n+]2C)cc1 | 85.3% |
| C/C(=C\c1cc(Cl)ccc1OCC(=O)O)[N+](=O)[O-] | 112% |
| FC(F)(F)c1ccc2c(c1)N(CCCN1CCN(C3CC3)CC1)c1ccccc1S2 | 50.2% |
| COS(=O)(=O)c1ccc(Br)cc1 | 118% |
| CC1(C)/C(=C\CO)C2CCC1C2 (stereo not given) | 112% |
